Measured values published in PubChem BioAssay (EPA / NIEHS).
Inconclusive results are not listed. Activity calls are given as the source filed them. How the source made its calls, unless noted: active means hit-call score of the fitted dose curve at least 0.9, where 1 is the maximum; inconclusive means response in the unintended direction; inactive means score below 0.9.

Experiments:
[1] = ATG_TAL_CIS: Attagene CIS-FACTORIAL HepG2 Assay for human TAL Basal Promoter (AID 2282966; active means hit-call score of the fitted dose curve at least 0.9, where 1 is the maximum; inactive means score below 0.9;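 further: background control endpoint measuring basal TAL promoter reporter mRNA not a specific factor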); conditions: HepG2 Attagene cis-factorial TAL promoter reporter; actives raise or lower the signal
How it was run: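 HepG2 cells were transiently transfected with promoter-driven multiplexed reporter units and dosed for 24 h. Reporter mRNA was measured by RT-PCR with capillary electrophoresis fluorescence; bidirectional fits used DMSO as baseline, serving as a background control.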

[2] = ATG_TGFb_CIS: Attagene CIS-FACTORIAL HepG2 Assay for human Transforming Growth Factor (TGF) (AID 2282967; active means hit-call score of the fitted dose curve at least 0.9, where 1 is the maximum; inactive means score below 0.9); conditions: HepG2 Attagene CIS TGFb reporter, mRNA transcription; actives raise or lower the signal
How it was run: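 Cells were dosed for 24 hours, after which total RNA was reverse-transcribed and reporter sequences amplified, labeled and sized by capillary electrophoresis. Activity was fitted in both directions against DMSO.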

[3] = ATG_VDRE_CIS: Attagene CIS-FACTORIAL HepG2 Assay for human Vitamin D Receptor Element (VDRE) (AID 2282968; active means hit-call score of the fitted dose curve at least 0.9, where 1 is the maximum; inactive means score below 0.9); conditions: HepG2 VDRE cis-reporter transcription, actives raise or lower the signal
How it was run: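 In transiently transfected HepG2 liver cells, gain or loss of reporter mRNA after 24 h exposure is scored relative to DMSO, using fluorescence detection by capillary electrophoresis of RT-PCR products.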

[4] = target: Nuclear receptor subfamily 1 group I member 3 (Homo sapiens) (UniProt Q14994); assay: ATG_CAR_TRANS: Attagene TRANS-FACTORIAL HepG2 Assay for human Constitutive Androstane Receptor (CAR) (AID 2282969); conditions: HepG2 Attagene TRANS-FACTORIAL CAR reporter;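 further: activators raise reporter mRNA above DMSO so AC50 marks induction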
How it was run: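 Readout is reporter mRNA induction, quantified by fluorescent primer extension and capillary electrophoresis after RT-PCR. Cells were HepG2 transiently carrying chimeric NR-Gal4 constructs with GAL4-UAS reporters, treated for 24 h; activity scored upward from DMSO.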

[5] = target: Estrogen receptor (Homo sapiens) (UniProt P03372); assay: ATG_ERa_TRANS: Attagene TRANS-FACTORIAL HepG2 Assay for human Estrogen Receptor alpha (ERa) (AID 2282970); conditions: HepG2 Attagene TRANS ERa GAL4 reporter, mRNA
How it was run: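 HepG2 cells transiently transfected with multiplexed GAL4-UAS reporter units; ERa activity read via exogenous chimeric NR-Gal4 protein. After 24 hour compound exposure, reporter mRNA measured by RT-PCR with 6-FAM labelling and capillary electrophoresis; gain-of-signal fitted relative to DMSO.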

[6] = target: Steroid hormone receptor ERR1 (Homo sapiens) (UniProt P11474); assay: ATG_ERRa_TRANS: Attagene TRANS-FACTORIAL HepG2 Assay for human Estrogen-Related Receptor alpha (ERRa) (AID 2282971); conditions: HepG2 Attagene TRANS reporter, ERRa transactivation
How it was run: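 HepG2 cells transiently transfected with multiplexed GAL4-UAS reporter units reading chimeric ERRa-Gal4 activity; 24 h compound exposure. Reporter mRNA measured by RT-PCR, 6-FAM labelling, HpaI digest and capillary electrophoresis; gain of signal fitted versus DMSO baseline.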

[7] = target: X-box-binding protein 1 (Homo sapiens) (UniProt P17861); assay: ATG_Xbp1_CIS: Attagene CIS-FACTORIAL HepG2 Assay for human X-box Binding Protein 1 (XBP1) (AID 2282972; active means hit-call score of the fitted dose curve at least 0.9, where 1 is the maximum; inactive means score below 0.9); conditions: HepG2 XBP1 cis-element reporter, Attagene multiplex; actives raise or lower the signal
How it was run: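 HepG2 cells transiently transfected with multiple cis-element reporter units report endogenous TF activity; 24 h exposure, then reporter mRNA measured by RT-PCR, 6-FAM labelling, HpaI digestion and capillary electrophoresis. Bidirectional fitting versus DMSO.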

[8] = ATG_M_19_TRANS: Attagene TRANS-FACTORIAL HepG2 Assay for M19 Transcription Factor (Internal Marker) (AID 2282974); conditions: HepG2 Attagene TRANS-FACTORIAL M19 internal marker reporter
How it was run: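 Background-control readout: after 24 h chemical exposure of transfected HepG2 carrying GAL4-driven reporter units, RNA was reverse-transcribed, amplified, fluorescently labeled and sized by capillary electrophoresis; gain-of-signal fit against DMSO.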

[9] = target: Glucocorticoid receptor (Homo sapiens) (UniProt P04150); assay: ATG_GR_TRANS: Attagene TRANS-FACTORIAL HepG2 Assay for human Glucocorticoid Receptor (GR) (AID 2282978); conditions: HepG2 Attagene TRANS GR reporter, mRNA transcription;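 further: activators score as hits since higher reporter transcript over DMSO is fitted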
How it was run: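 Readout is reporter transcript from a chimeric GR-Gal4 acting on GAL4-UAS in transfected human HepG2 liver cells after 24 h exposure, quantified by RT-PCR and capillary electrophoresis. Activation fitted upward against DMSO.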

[10] = target: Hepatocyte nuclear factor 4-alpha (Homo sapiens) (UniProt P41235); assay: ATG_HNF4a_TRANS: Attagene TRANS-FACTORIAL HepG2 Assay for human Hepatocyte Nuclear Factor 4 alpha (HNF4a) (AID 2282982); conditions: HepG2 HNF4a transactivation reporter, mRNA readout
How it was run: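 Transfected HepG2 reporter cells are dosed for 24 h; reporter RNA is reverse-transcribed, amplified, fluorescently labelled and HpaI-digested before CE sizing. Positive-direction fit against DMSO.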

[11] = ATG_M_32_TRANS: Attagene TRANS-FACTORIAL HepG2 Assay for M32 Transcription Factor (Internal Marker) (AID 2282984); conditions: HepG2 Attagene TRANS M32 internal marker reporter
How it was run: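 Using transiently transfected HepG2 cells exposed to test chemicals for 24 h, reporter transcripts are converted to labelled cDNA fragments and quantified by capillary electrophoresis. DMSO defines the activity baseline.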

[12] = target: Nuclear receptor subfamily 4 group A member 2 (Homo sapiens) (UniProt P43354); assay: ATG_NURR1_TRANS: Attagene TRANS-FACTORIAL HepG2 Assay for human Nuclear Receptor Related Protein 1 (NURR1) (AID 2282985); conditions: HepG2 Attagene TRANS reporter, mRNA readout
How it was run: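 Cells: HepG2, transiently transfected. Exposure: 24 h. Detection: fluorescence of labelled RT-PCR products separated by capillary electrophoresis; upward fit versus DMSO.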

[13] = target: Transcriptional activator Myb (Homo sapiens) (UniProt P10242); assay: ATG_Myb_CIS: Attagene CIS-FACTORIAL HepG2 Assay for human Myeloblastosis (Myb) Proto-Oncogene Transcription Factor (AID 2282986; active means hit-call score of the fitted dose curve at least 0.9, where 1 is the maximum; inactive means score below 0.9); conditions: HepG2 Attagene CIS-FACTORIAL Myb reporter transcription; actives raise or lower the signal
How it was run: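 Reporter mRNA is quantified by RT-PCR and capillary electrophoresis 24 h after dosing HepG2 cells transfected with cis-regulated reporter units, which track endogenous transcription factor activity. Gain and loss of signal are fitted versus DMSO baseline.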

[14] = target: Estrogen-related receptor gamma (Homo sapiens) (UniProt P62508); assay: ATG_ERRg_TRANS: Attagene TRANS-FACTORIAL HepG2 Assay for human Estrogen-Related Receptor gamma (ERRg) (AID 2282977); conditions: HepG2 Attagene TRANS reporter, ERRg transactivation;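 further: hits increase reporter signal over DMSO so potencies reflect activators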
How it was run: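 HepG2 cells transiently transfected with multiplexed GAL4-UAS reporter units and chimeric NR-Gal4 constructs were exposed to test chemicals for 24 h. Reporter mRNA was measured by RT-PCR, 6-FAM primer extension, HpaI digestion and capillary electrophoresis; gain-of-signal versus DMSO.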

[15] = target: Bile acid receptor (Homo sapiens) (UniProt Q96RI1); assay: ATG_FXR_TRANS: Attagene TRANS-FACTORIAL HepG2 Assay for Farnesoid X Receptor (FXR) (AID 2282979); conditions: HepG2 Attagene TRANS FXR-GAL4 reporter transcription;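 further: hits raise reporter mRNA above DMSO so AC50 marks FXR activation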
How it was run: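 HepG2 cells transiently transfected with reporter constructs in which a chimeric FXR-GAL4 protein drives a GAL4-UAS reporter; 24 h compound exposure. Reporter mRNA measured by RT-PCR, FAM labelling, HpaI digestion and capillary electrophoresis; gain-of-signal versus DMSO.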

[16] = target: Androgen receptor (Homo sapiens) (UniProt P10275); assay: ATG_AR_TRANS: Attagene TRANS-FACTORIAL HepG2 Assay for human Androgen Receptor (AR) (AID 2282973); conditions: HepG2 Attagene TRANS-FACTORIAL AR reporter transcription
How it was run: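 HepG2 cells transiently transfected with multiplexed GAL4-UAS reporter units and chimeric NR-Gal4 fusion; 24 h compound exposure. Reporter mRNA measured by RT-PCR, 6-FAM labelling, HpaI digestion and capillary electrophoresis; gain-of-signal fitted relative to DMSO baseline.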

[17] = target: Oxysterols receptor LXR-alpha (Homo sapiens) (UniProt Q13133); assay: ATG_LXRa_TRANS: Attagene TRANS-FACTORIAL HepG2 Assay for human Liver X Receptor alpha (LXRa) (AID 2282980); conditions: HepG2 Attagene TRANS reporter, LXRa transactivation
How it was run: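 HepG2 cells were transiently transfected with multiplexed reporter units driven by chimeric LXRa–GAL4 fusion proteins, then dosed for 24 h. Reporter mRNA was quantified by RT-PCR, fluorescent labelling and capillary electrophoresis; gain of signal fitted against DMSO baseline.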

[18] = target: Oxysterols receptor LXR-beta (Homo sapiens) (UniProt P55055); assay: ATG_LXRb_TRANS: Attagene TRANS-FACTORIAL HepG2 Assay for human Liver X Receptor beta (LXRb) (AID 2282981); conditions: HepG2 Attagene TRANS GAL4-LXRb reporter, mRNA
How it was run: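 Cells: HepG2, transiently transfected with GAL4-UAS reporter units plus LXRb-Gal4 fusion. Treatment: 24 h. Detection: reporter mRNA by RT-PCR, 6-FAM labelling, HpaI digestion, capillary electrophoresis.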

[19] = ATG_M_06_TRANS: Attagene TRANS-FACTORIAL HepG2 Assay for M06 Transcription Factor (Internal Marker) (AID 2282983); conditions: HepG2 Attagene TRANS M06 internal marker reporter;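 further: reporter transcript level by RT-PCR then capillary electrophoresis fluorescence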
How it was run: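 HepG2 cells transiently transfected with multiplexed GAL4-UAS reporter transcription units; after 24 h compound exposure, reporter mRNA measured by RT-PCR, FAM-labelled primer extension, HpaI digestion and capillary electrophoresis. Gain-of-signal fitted versus DMSO baseline; background control readout.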

[20] = ATG_GAL4_TRANS: Attagene TRANS-FACTORIAL HepG2 Assay for GAL4 (Internal Marker) (AID 2282976); conditions: HepG2 Attagene TRANS GAL4 internal marker reporter
How it was run: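 HepG2 cells transiently transfected with multiplexed GAL4-UAS reporter constructs were dosed for 24 h. Reporter mRNA was measured by RT-PCR, 6-FAM primer extension, HpaI digestion and capillary electrophoresis, and gain of signal was fitted relative to DMSO.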

Measured: AC50

Sequence of X-box-binding protein 1 (Homo sapiens) (P17861 whole entry, looked up): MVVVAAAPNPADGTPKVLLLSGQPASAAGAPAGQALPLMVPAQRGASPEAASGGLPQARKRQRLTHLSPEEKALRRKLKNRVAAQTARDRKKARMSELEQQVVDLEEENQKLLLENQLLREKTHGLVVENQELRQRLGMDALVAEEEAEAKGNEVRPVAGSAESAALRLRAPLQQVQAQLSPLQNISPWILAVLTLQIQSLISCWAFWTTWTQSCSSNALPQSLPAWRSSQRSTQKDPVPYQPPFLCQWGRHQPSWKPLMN
Sequence of Oxysterols receptor LXR-alpha (Homo sapiens) (Q13133 whole entry, looked up, the tested form may be a part): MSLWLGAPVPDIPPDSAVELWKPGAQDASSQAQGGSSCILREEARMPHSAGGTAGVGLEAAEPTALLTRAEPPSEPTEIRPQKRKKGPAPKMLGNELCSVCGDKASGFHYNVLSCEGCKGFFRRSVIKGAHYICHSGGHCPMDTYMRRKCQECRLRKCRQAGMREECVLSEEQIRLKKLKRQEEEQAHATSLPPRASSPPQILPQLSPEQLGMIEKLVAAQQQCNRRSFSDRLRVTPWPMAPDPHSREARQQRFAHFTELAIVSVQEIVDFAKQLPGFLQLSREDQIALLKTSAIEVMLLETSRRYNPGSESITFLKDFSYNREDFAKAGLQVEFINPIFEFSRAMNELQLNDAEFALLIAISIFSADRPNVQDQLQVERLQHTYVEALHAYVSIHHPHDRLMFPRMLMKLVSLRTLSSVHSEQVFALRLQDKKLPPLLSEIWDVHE
Sequence of Glucocorticoid receptor (Homo sapiens) (P04150 whole entry, looked up, the tested form may be a part): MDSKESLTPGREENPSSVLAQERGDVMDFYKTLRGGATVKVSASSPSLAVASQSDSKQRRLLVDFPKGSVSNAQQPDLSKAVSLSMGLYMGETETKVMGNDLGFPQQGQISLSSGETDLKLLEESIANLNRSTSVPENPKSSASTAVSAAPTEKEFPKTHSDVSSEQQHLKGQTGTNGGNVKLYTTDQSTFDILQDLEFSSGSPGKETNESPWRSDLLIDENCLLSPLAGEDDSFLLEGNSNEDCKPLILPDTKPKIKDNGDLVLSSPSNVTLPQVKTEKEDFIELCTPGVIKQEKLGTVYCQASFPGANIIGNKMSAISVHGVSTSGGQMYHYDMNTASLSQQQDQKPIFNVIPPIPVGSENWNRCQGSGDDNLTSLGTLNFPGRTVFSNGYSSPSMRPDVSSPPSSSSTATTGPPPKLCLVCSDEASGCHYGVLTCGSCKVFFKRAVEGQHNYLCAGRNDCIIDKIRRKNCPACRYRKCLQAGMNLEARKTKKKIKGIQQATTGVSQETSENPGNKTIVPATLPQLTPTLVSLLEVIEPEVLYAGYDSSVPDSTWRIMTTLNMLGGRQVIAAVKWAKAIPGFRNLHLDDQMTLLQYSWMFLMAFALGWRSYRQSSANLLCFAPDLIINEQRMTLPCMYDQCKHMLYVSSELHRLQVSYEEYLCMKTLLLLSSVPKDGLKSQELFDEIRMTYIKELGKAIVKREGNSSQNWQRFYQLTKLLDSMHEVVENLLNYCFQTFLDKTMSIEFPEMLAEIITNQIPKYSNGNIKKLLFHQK
Sequence of Oxysterols receptor LXR-beta (Homo sapiens) (P55055 whole entry, looked up, the tested form may be a part): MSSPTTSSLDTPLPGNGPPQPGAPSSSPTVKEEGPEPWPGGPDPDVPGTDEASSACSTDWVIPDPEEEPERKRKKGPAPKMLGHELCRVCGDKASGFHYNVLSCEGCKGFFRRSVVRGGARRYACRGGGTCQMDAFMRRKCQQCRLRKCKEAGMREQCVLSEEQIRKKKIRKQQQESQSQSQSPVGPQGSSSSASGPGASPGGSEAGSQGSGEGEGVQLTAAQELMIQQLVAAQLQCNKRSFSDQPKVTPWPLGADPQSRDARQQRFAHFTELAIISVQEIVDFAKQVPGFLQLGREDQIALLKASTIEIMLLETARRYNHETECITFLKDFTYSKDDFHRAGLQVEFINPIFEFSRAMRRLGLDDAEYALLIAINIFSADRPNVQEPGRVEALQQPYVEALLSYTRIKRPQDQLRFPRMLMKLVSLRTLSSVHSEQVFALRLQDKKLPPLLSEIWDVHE
Sequence of Estrogen receptor (Homo sapiens) (P03372 whole entry, looked up, the tested form may be a part): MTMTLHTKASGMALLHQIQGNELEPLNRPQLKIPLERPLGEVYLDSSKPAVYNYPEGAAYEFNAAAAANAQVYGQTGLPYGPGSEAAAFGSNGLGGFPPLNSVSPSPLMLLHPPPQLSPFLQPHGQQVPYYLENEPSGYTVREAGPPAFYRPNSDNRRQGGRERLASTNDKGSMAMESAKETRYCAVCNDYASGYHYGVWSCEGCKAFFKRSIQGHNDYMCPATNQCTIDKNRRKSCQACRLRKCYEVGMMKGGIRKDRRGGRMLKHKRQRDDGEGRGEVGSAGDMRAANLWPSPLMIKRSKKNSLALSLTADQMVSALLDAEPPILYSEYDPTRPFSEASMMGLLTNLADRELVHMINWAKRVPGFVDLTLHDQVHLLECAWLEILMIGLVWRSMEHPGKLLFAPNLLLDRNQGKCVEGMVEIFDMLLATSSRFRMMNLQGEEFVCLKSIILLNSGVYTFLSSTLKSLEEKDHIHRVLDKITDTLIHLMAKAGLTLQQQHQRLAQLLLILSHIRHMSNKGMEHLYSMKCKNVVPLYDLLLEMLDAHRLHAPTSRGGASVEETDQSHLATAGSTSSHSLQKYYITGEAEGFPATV
Sequence of Bile acid receptor (Homo sapiens) (Q96RI1 whole entry, looked up, the tested form may be a part): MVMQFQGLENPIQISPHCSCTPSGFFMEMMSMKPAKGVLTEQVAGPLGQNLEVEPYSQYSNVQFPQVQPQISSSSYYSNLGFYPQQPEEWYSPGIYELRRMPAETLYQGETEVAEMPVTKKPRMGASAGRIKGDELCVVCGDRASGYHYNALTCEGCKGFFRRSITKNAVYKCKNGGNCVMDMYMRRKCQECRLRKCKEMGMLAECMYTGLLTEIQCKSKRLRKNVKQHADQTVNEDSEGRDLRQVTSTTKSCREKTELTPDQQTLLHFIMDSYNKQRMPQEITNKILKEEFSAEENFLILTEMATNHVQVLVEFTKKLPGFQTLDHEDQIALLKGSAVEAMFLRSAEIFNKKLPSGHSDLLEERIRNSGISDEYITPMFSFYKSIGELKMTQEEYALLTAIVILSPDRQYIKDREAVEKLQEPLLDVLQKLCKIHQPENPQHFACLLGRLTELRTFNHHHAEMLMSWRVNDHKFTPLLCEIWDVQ
Sequence of Hepatocyte nuclear factor 4-alpha (Homo sapiens) (P41235 whole entry, looked up): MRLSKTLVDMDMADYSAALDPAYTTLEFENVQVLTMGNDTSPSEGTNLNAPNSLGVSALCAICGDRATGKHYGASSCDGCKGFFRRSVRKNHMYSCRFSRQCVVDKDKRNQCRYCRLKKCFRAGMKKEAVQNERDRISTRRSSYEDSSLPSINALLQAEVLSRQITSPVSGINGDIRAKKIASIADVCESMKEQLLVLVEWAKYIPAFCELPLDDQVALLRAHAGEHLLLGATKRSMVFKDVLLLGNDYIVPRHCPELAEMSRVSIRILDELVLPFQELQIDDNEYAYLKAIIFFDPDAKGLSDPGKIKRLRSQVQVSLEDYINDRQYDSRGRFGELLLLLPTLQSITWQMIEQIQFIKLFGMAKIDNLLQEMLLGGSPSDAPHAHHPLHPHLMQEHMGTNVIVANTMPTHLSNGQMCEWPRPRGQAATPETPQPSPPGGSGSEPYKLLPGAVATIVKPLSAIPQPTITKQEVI
Sequence of Androgen receptor (Homo sapiens) (P10275 whole entry, looked up, the tested form may be a part): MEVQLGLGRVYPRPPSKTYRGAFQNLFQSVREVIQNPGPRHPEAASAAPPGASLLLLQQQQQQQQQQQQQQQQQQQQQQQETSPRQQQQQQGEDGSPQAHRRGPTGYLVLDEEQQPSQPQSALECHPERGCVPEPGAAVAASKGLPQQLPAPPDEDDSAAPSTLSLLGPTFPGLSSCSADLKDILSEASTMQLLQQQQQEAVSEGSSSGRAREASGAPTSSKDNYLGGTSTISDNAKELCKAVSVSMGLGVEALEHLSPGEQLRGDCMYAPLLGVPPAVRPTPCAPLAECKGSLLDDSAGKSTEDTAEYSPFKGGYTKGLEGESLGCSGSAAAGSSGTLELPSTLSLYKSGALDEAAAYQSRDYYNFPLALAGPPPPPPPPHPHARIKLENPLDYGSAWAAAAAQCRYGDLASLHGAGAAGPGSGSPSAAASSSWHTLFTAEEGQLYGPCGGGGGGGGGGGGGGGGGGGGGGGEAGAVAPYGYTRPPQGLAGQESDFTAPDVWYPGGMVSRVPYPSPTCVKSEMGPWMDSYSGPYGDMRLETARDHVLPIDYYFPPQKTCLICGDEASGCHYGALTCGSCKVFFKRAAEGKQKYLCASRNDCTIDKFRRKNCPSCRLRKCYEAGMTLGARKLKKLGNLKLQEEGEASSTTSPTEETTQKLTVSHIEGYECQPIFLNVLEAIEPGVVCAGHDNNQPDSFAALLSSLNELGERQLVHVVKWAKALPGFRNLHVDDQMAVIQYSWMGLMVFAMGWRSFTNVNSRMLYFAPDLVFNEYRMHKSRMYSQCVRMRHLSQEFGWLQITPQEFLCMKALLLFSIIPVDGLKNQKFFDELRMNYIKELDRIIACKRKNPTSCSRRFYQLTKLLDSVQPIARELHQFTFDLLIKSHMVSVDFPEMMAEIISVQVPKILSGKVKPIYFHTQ
Sequence of Steroid hormone receptor ERR1 (Homo sapiens) (P11474 whole entry, looked up, the tested form may be a part): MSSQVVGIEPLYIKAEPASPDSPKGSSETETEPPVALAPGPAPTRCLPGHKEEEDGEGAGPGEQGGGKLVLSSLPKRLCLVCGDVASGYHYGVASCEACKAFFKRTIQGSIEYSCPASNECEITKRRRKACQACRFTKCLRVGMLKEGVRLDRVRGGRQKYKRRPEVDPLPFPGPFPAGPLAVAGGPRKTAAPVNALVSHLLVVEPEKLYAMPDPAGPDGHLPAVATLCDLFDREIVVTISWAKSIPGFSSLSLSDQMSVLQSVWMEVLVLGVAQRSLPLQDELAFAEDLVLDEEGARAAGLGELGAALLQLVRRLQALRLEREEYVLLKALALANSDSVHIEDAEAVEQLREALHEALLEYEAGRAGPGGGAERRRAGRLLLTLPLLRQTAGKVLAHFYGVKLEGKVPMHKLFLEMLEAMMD

Nc1ccc(Sc2ccc(N)cc2)cc1
active: [3] 62.9 µM | [5] 7.99 µM
not listed: [14] | [15] | [16] | [17] | [18] | [19] | [20]
inactive: all other assays above

CCOP(=S)(OCC)SCn1nnc2ccccc2c1=O
active: [3] 1.61 µM | [5] 3.08 µM | [15] 26.5 µM
not listed: [12] | [16] | [17] | [18] | [19] | [20]
inactive: all other assays above

O=S(=O)(F)C(F)(F)C(F)(F)C(F)(F)C(F)(F)C(F)(F)C(F)(F)C(F)(F)C(F)(F)F
not listed: [12] | [15] | [20]
inactive: all other assays above

CCOP(=S)(OCC)SCSc1ccc(Cl)cc1
active: [3] 5.83 µM | [5] 3.48 µM
inactive: [1] | [2] | [4] | [7] | [8] | [15] | [18] | [10] | [11] | [13]

COP(N)(=S)OC
not listed: [10] | [12] | [14] | [15] | [17] | [18] | [19]
inactive: all other assays above

O=C(CBr)OCc1ccccc1
not listed: [6] | [10] | [11] | [12] | [14] | [16] | [18]
inactive: all other assays above

CCOP(=S)(OCC)SCS(=O)(=O)CC
not listed: [12] | [14]
inactive: all other assays above

CCN(CC)C1CCCCC1
not listed: [8] | [12] | [14] | [15] | [16] | [17] | [18] | [20]
inactive: all other assays above
